For 32 compounds, activity change, negative = cytotoxicity and Potency results are on record in PubChem BioAssay (NCATS).

Records with an inconclusive call do not appear. Unmarked numbers belong to inactive results. The source made the active and inactive calls. Calls follow the shape of the dose curve; as a rule, active = well fitted cell-killing curve with a large enough effect; inconclusive = small, poorly fitted or top-dose-only effect, or effect the other way; inactive = flat fitted curve, though single readings scatter.

Holding throughout (assay): Primary qHTS to identify gynecologic anti-cancer compounds using libraries of approved drugs and bioactive compounds (AID 1345084); also: nearly all actives have a fitted effect of over 55% in size
Common to all, as to conditions: Gynecologic cancer cell panel viability, ATPlite luminescence, 48 h; series mostly up to 57.5 µM
(In general: qHTS replaces the single test concentration by a dilution series.)

The subject of one test is SKOV3. Put shortly: (§1)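 Five-point cytotoxicity, 48 h drug exposure at 37 C, 5% CO2, on cells seeded 16 h beforehand. ATP content read by ATPlite luminescence.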
For the next test, the system named is Tov-21-G. Put shortly: as §1
Another test concerns Tov112D. The method in brief: as §1
% is scaled to controls: 0 for no effect and ±100 for the full control effect; potency is read from the fitted curve at half-maximal effect.

Regarding `N#CSc1cc(SC#N)c(N)nc1N`, the activity change, negative = cytotoxicity is -0.394% [at 11.6 µM] with SKOV3 and -3.87% [at 11.6 µM] in the test on Tov-21-G.
For the compound `COc1cccc(-c2cn(-c3ccc(CCN4CCC(O)CC4)cc3)c3ncnc(N)c23)c1`, the values for the Potency with SKOV3 and with Tov-21-G were 8.91 µM (active) and 17.8 µM (active), respectively.
Taken in the same sequence, the figures for `C=C1C(=O)O[C@@H]2C(OC(=O)/C(C)=C\C)/C(C)=C\C(=O)/C=C(\C)C[C@H](O)[C@@H]12` (stereo not given in full) were “inactive” and 10 µM (active).
Regarding `COc1cc(O)c2c(c1)C1OC1C[C@H](O)[C@H](O)C(=O)/C=C\C[C@H](C)OC2=O` (stereo not given in full), the Potency entry with SKOV3 is “inactive”. In addition, the Potency in the test with Tov-21-G is 17.8 µM (active).
Take `C=CC(=O)N1CCN(C(=O)CNc2cc(-c3ccccc3Cl)c(Cl)cc2OC)CC1`: the Potency entry with SKOV3, with Tov-21-G and with Tov112D was “inactive” in each case.
With `CN(C)c1ccc(NC(=O)NS(=O)(=O)c2ccc(Cl)cc2)cc1`, the Potency entry in the test with SKOV3, with Tov-21-G and with Tov112D was “inactive” throughout.
As to `CC1=C(c2ccc(NC(=O)c3c(F)cccc3F)cc2)CN(c2nccs2)CC1`, the Potency entry with SKOV3, in the test on Tov-21-G and with Tov112D was “inactive” each time.
`CC(C)S(=O)(=O)NC[C@H](C)c1ccc(-c2ccc(CCNS(C)(=O)=O)cc2)cc1`: in the test on SKOV3, the Potency was 17.8 µM (active). Also, in the test with Tov-21-G, the Potency entry was “inactive”.
For `CCCC1(CCC)CCC2(CCN(CCCN(CC)CC)C2)CC1`, the Potency was 7.94 µM (active) with SKOV3 and 6.31 µM (active) with Tov-21-G.
In the case of `C=C1C(=O)OC2C3=C(C)C(=O)CC3C(C)CC(O)C12` (stereo not given), the Potency result in the test with SKOV3, in the test on Tov-21-G and in the test on Tov112D was “inactive” each time.
Turning to `O=C(Nc1ccc2[nH]c(=O)oc2c1)C(=O)N1CCC(Cc2ccc(F)cc2)CC1`, the Potency result in the test on SKOV3, in the test on Tov-21-G and with Tov112D was “inactive” each time.
Regarding `Cc1nc(C(=O)N2CCC[C@H]2Cc2nnc(-c3ccccc3)o2)c(-c2ccccc2F)s1`, the Potency entry in the test with SKOV3, in the test on Tov-21-G and in the test on Tov112D was “inactive” throughout.
As for `C/C=C(\C)C(=O)OC1C=C(C)CC(OC(=O)c2ccc(O)cc2)C2C1(C)CCC2(O)C(C)C` (stereo not given), the Potency result in the test on SKOV3, with Tov-21-G and with Tov112D was “inactive” in each case.
On to `Cc1ccc(F)cc1S(=O)(=O)N[C@@H]1CCN(Cc2ccc(OC(C)C)cc2)C1`, for which the Potency result with SKOV3, in the test with Tov-21-G and in the test with Tov112D was “inactive” each time.
Turning to `O=S(=O)(c1ccccc1)N(CC(F)(F)F)c1ccc(C(O)(C(F)(F)F)C(F)(F)F)cc1`, the Potency result in the test on SKOV3, in the test on Tov-21-G and in the test on Tov112D was “inactive” each time.
`CO[C@@H]1[C@H](O)CCC2(CO2)[C@H]1[C@@]1(C)O[C@@H]1CC=C(C)C` (stereo not given in full): the Potency entry in the test with SKOV3, in the test on Tov-21-G and with Tov112D was “inactive” in each case.
Turning to `CCOC(=O)c1csc(Nc2ccc(Cl)cc2)n1`, the Potency entry in the test with SKOV3, with Tov-21-G and in the test on Tov112D was “inactive” each time.
Turning to `Cc1noc(C)c1-c1cc(O)cc(C(O)c2ccccc2)c1` (stereo not given), the Potency in the test on SKOV3 was 15.8 µM (active). For the same compound, the Potency result in the test with Tov-21-G and in the test on Tov112D was “inactive” each time.
With `C=CC1(C)CC(O)C(C(=C)C(=O)OC)C(O)C1C(=C)CO` (stereo not given), the Potency entry in the test with SKOV3, in the test with Tov-21-G and in the test on Tov112D was “inactive” throughout.
On to `CC(C)=CCC/C(C)=C/COCC1OC(n2ccc(=O)[nH]c2=O)C(O)C1O` (stereo not given), for which the Potency result with SKOV3, in the test on Tov-21-G and in the test with Tov112D was “inactive” throughout.
Turning to `C=C(C)C(=O)O[C@H]1/C(C=O)=C\CC/C(CO)=C/[C@H]2OC(=O)C(=C)[C@@H]2[C@@H]1OC`, the Potency result with SKOV3, in the test on Tov-21-G and in the test with Tov112D was “inactive” in each case.
As for `CN(C)S(=O)(=O)c1ccc(NC(=S)N2CCC(C(O)(c3ccccc3)c3ccccc3)CC2)cc1`, the Potency entry with SKOV3, in the test on Tov-21-G and in the test with Tov112D was “inactive” in each case.
Turning to `CC(=O)O[C@]1(C(C)=O)CC[C@H]2[C@@H]3CCC4=CC(=O)CCC4=C3[C@@H](c3ccc(N(C)C)cc3)C[C@@]21C`, the Potency entry in the test on SKOV3, in the test on Tov-21-G and with Tov112D was “inactive” throughout.
As for `Cc1ccccc1C(C(=O)NC1CCCCC1)N(C(=O)Cn1cnc2ccccc21)c1cccc(F)c1` (stereo not given), the Potency entry in the test with SKOV3, with Tov-21-G and in the test with Tov112D was “inactive” throughout.
Regarding `Cc1ccc(-c2ncc[nH]2)cc1NC(=O)c1ccc(OCc2ccccn2)cc1`, the Potency entry in the test with SKOV3, with Tov-21-G and in the test on Tov112D was “inactive” throughout.
Turning to `Cc1c(C(=O)NCc2cccnc2)nn(-c2ccc(Cl)cc2Cl)c1-c1ccc(Cl)cc1`, the Potency result in the test on SKOV3, in the test with Tov-21-G and in the test with Tov112D was “inactive” each time.
For the compound `CC(C)(O)c1ccn2c(-c3ccc(F)c(-c4ccc(F)cc4C#N)c3)cnc2c1F`, the Potency entry in the test on SKOV3, in the test with Tov-21-G and in the test with Tov112D was “inactive” each time.
Turning to `Cn1ncnc1[C@@H]1c2n[nH]c(=O)c3cc(F)cc(c23)N[C@H]1c1ccc(F)cc1`, the Potency entry in the test with SKOV3, in the test with Tov-21-G and in the test on Tov112D was “inactive” throughout.
With `COc1ccc(C2Oc3c(OC)cc(CCCO)cc3C2COC2OC(CO)C(O)C(O)C2O)cc1OC` (stereo not given), the Potency entry with SKOV3, in the test on Tov-21-G and in the test on Tov112D was “inactive” throughout.
Take `N#Cc1cccc(C(=O)Nc2cc(-c3ccccc3)nn2-c2ccccc2)c1`: the Potency entry with SKOV3, with Tov-21-G and with Tov112D was “inactive” in each case.
In the case of `Cc1ccc(C)c(NS(=O)(=O)c2cc(C(=O)Nc3ccccc3-c3ccccc3)ccc2C)c1`, the Potency entry with SKOV3, with Tov-21-G and with Tov112D was “inactive” each time.
Regarding `COc1cc(C(C)=O)c(OC)c2c1OC(C)(C)C=C2`, the Potency entry in the test on SKOV3, with Tov-21-G and with Tov112D was “inactive” in each case.
